Results taken from PubChem BioAssay (NCATS).
“And” between values parts separate entries of the source, which are not always exact repeats. Equal entries are not always repeated. Inconclusive results are not listed. A call without a number means that no potency is given here. The source made the active and inactive calls. Unless noted, calls follow the shape of the dose curve; as a rule, active = well fitted curve in the direction sought with a large enough effect; inconclusive = small, poorly fitted or top-dose-only effect, or another doubt; inactive = no such curve, though single readings can be large; an effect the other way counts as inactive or inconclusive.

Legend:
[1] = biological target: Voltage-gated inwardly rectifying potassium channel KCNH2 (Homo sapiens) (UniProt Q12809); test: qHTS Assay for Small Molecule Inhibitors of the Human hERG Channel Activity (AID 588834);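 also: lower thallium flux fluorescence means stronger hERG block; nearly all actives have a fitted effect of over 50% in size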; also: potency is read from the fitted curve at half-maximal effect
Outline: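 Blockade is seen as reduced FluxOR thallium-flux fluorescence in U2OS cells expressing hERG from a BacMam construct, in Opti-MEM with 2% FCS. Concentration-response data fitted to the Hill equation for AC50.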

[2] = biological target: Luciferin 4-monooxygenase (Photinus pyralis) (UniProt P08659); test: Biochemical firefly luciferase enzyme assay for NPC (AID 624030); also: nearly all actives have a fitted effect of over 70% in size; also: potency is read from the fitted curve at half-maximal effect
Outline: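 Counter-screen for direct inhibition of the luciferase enzyme by approved-drug library compounds, run at 10 nM enzyme in 50 mM Tris acetate (final). Luminescence was read within 5 min of enzyme-buffer addition and normalized to PTC124 versus DMSO (0%).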

[3] = S16 Schwann cell viability assay (CellTiter-Glo assay) (AID 624031); also: nearly all actives have a fitted effect of over 70% in size; also: potency is read from the fitted curve at half-maximal effect
Outline: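 Native S16 Schwann cells (rat), serum-containing medium, overnight attachment then 24 h drug exposure at 37 °C/5% CO2. CellTiter-Glo ATP signal; normalized to cell-free and vehicle wells.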

[4] = S16 Schwann cell PMP22 intronic element firefly luciferase assay (AID 624032); also: nearly all actives have a fitted effect of over 30% in size; also: potency is read from the fitted curve at half-maximal effect
Outline: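 Rat S16 Schwann cells stably carrying a PMP22 intronic element-driven Fluc reporter were seeded overnight, then exposed to compounds for 24 h at 37 °C. Luminescence was normalized to PTC124 (positive control) and DMSO (0% activity).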

[5] = S16 Schwann cell PMP22 intronic element beta-lactamase assay (AID 624044; calls by dose curve; also: nearly all actives have a fitted effect of over 15% in size; also: potency is read from the fitted curve at half-maximal effect)
Outline: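 Rat S16 Schwann cells with beta-Lac driven by a PMP22 intronic element, compound-treated 24 h at 37 °C. LiveBLAzer FRET B/G read: 460 nm normalized to potassium clavulanate vs DMSO; 535 nm FRET as viability; concentration-effect curves classified.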

[6] = biological target: Glutaminase kidney isoform, mitochondrial (Homo sapiens) (UniProt O94925); test: qHTS for Inhibitors of Glutaminase (GLS): LOPAC Validation (AID 624146);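 also: glutamate product detected by oxidase and peroxidase coupled Amplex red fluorescence gain; nearly all actives have a fitted effect of over 60% in size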
Outline: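 hKGA; 45 mM KH2PO4 pH 8.2 + 0.02% Tween-20; cpd via pin tool; 1 mM Gln soln; GluOx/HRP/Amplex Red; RT 30 min; fluor. t0 & final.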

[7] = qHTS of Trypanosoma Brucei Inhibitors: LOPAC Validation (AID 624147)
Outline: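 In this concentration-response screen, enzyme-free wells defined baseline while DMSO plates tracked drift. Each reaction combined TbPYK, substrate, compound and 130 uM ADP for 45 min at room temperature. Kinase-Glo Plus luminescence gave the signal.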

[8] = biological target: Glucagon-like peptide 1 receptor (Homo sapiens) (UniProt P43220); test: qHTS of GLP-1 Receptor Agonists: LOPAC Validation (AID 624148);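 also: higher luminescence signal means agonism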
Outline: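 HEK293 cells stably co-expressing a cAMP-responsive luciferase reporter and a hypersensitive GLP-1R were plated 12 h at 37 °C and exposed to compounds for 4-6 hr at 37 °C, 5% CO2. Luminescence was read 12 min after adding detection reagent.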

[9] = HTS Assay for Allosteric Antagonists of the Human D2 Dopamine Receptor: Hit Validation in HTRF (AID 624455);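 also: stable D1 dopamine receptor cell line scored for blocking the D1 response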
Outline: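 Signal from an HTRF read-out in D1-expressing stable cells gave hit activity as inhibition of the D1 response.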

[10] = biological target: Retinoic acid receptor RXR-alpha (Homo sapiens) (UniProt P19793); test: qHTS assay for small molecule antagonists of retinoid X receptor alpha signaling (AID 588546; active = well fitted inhibition curve with a large enough effect in the signal ratio, with a control signal flat, not every such curve was filed as active; the % refers to the signal ratio;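 also: cells stimulated with 9-cis-retinoic acid as agonist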); conditions: HEK293T RXRa-UAS-bla, beta-lactamase ratio, antagonist mode
Outline: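 Beta-lactamase reporter inhibition, read as CCF4 fluorescence ratio (ex 405, em 460/530 nm) after 2 h at RT. HEK293T UAS-bla cells, 2500/well, were stimulated with 9-cis-RA at 500 or 100 nM final alongside test compound for 18 h at 37 C.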

[11] = biological target: Thyroid hormone receptor beta (Homo sapiens) (UniProt P10828); test: qHTS assay for small molecule antagonists of thyroid hormone receptor beta signaling (AID 588547; active = well fitted inhibition curve with a large enough effect in the signal ratio, with a control signal flat, not every such curve was filed as active; the % refers to the signal ratio;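 also: cells stimulated with 0.4 nM T3 agonist during compound exposure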); conditions: TR-UAS-bla HEK293, beta-lactamase ratio, antagonist mode, 18 h
Outline: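 TR-UAS-bla GripTite HEK293 cells in 2% charcoal/dextran FBS medium were preincubated 4 h at 37 C, given compound (0.59 nM to 92 uM) plus 0.4 nM T3 (final) for 18 h, then CCF4 for 2 h at RT; Hill fit gave IC50.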

[12] = qHTS assay for small molecule agonists of the antioxidant response element (ARE) signaling pathway (AID 651741; active = well fitted activation curve with a large enough effect in the signal ratio; the % refers to the signal ratio; also: potency is read from the fitted curve at half-maximal effect)
Outline: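 ARE-bla HepG2 cells (beta-lactamase reporter under ARE control) were plated at 2,000 cells/well, preincubated 5 h at 37 C/5% CO2, then treated with DMSO-dissolved compounds for 16 h at 37 C; LiveBLAzer B/G FRET substrate added, fluorescence read after 2 h at room temperature.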

[13] = qHTS assay for small molecule activators of the nuclear factor-kappa B (NF-kB) signaling pathway (AID 651749; active = well fitted activation curve with a large enough effect in the signal ratio; the % refers to the signal ratio); conditions: NF-kB-bla ME-180 cells, beta-lactamase FRET ratio, 16 h; stronger effect = higher value
Outline: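 ME-180 cells stably carrying a beta-lactamase reporter under an NF-kB response element were exposed to compound or DMSO vehicle for 16 hr at 37C, 5% CO2. Pathway activation was read by FRET, since reporter expression disrupts FRET.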

[14] = qHTS of Nrf2 Activators: LOPAC Validation (AID 624149)
Outline: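 ARE reporter activation measured in AREc32 firefly luciferase cells after 24 hr compound exposure; Steady-Glo luminescence.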

[15] = qHTS assay for small molecule disruptors of the mitochondrial membrane potential - 1 hr assay (AID 651754; calls by dose curve; also: nearly all actives have a fitted effect of over 35% in size)
Outline: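 Steps: seed HepG2 cells and let attach overnight; pin-transfer compound or vehicle; incubate 1 hr at 37C; add Mito-MPS dye for 30 min; read two-channel fluorescence for monomer and aggregate forms.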

[16] = qHTS Assay for Identification of Small Molecule Agonists for NFkB Signaling Pathway. (AID 624478);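 also: compounds tested together with TNF alpha at its EC50 of 10 pM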
Outline: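 Cells carrying an NFkB response element-driven beta-lactamase gene are co-treated with compound and 10 pM TNF alpha for 5 h, and reporter activity is then read as 460 and 530 nm fluorescence.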

[17] = qHTS Assay for Identification of Small Molecule Antagonists for NFkB Signaling Pathway. (AID 624479; calls by dose curve;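 also: pathway stimulated with TNF alpha; potency is read from the fitted curve at half-maximal effect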); conditions: NFkB pathway reporter cell assay, antagonist mode
[18] = Cell Proliferation Assay against the TMD8 Cell Line (AID 651645); conditions: TMD8 DLBCL cell line proliferation/viability; at 46.1 µM (top of the series);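 also: cells exposed to compound for 48 h before reading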
Outline: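 Cell viability of the ABC DLBCL line TMD8 is measured by CellTiter-Glo luminescence following a 48-hour incubation with compound. Percent activity uses DMSO as 100% and 9.2 uM bortezomib (final) as 0%.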

[19] = Cell Proliferation Assay against the HBL1 Cell Line (AID 651646); conditions: HBL1 DLBCL cells; at 46.1 µM (top of the series);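 also: cells exposed to compound for 48 h before reading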
Outline: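 500 log-phase HBL1 cells per well in phenol red-free RPMI with 5% FBS were treated with compounds for 48 h at 37 °C, 5% CO2. Viability was read by CellTiter-Glo luminescence, normalized to DMSO (100%) and 9.2 uM bortezomib final (0%).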

[20] = Cell Proliferation Assay against the TMD8 Cell Line (Caspase readout at 16 hrs) (AID 651712); conditions: TMD8 lymphoma cells, caspase activation luminescence; also: potency is read from the fitted curve at half-maximal effect
Outline: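 TMD8 cells (500/well) in phenol-red-free RPMI with glutamine, 5% FBS, were exposed to compounds for 16 h at 37 °C. Caspase 3/7 activation was read by Caspase-Glo luminescence; percent activity normalised to DMSO (0%) and 9.2 uM bortezomib final (100%).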

Chain of Glucagon-like peptide 1 receptor (Homo sapiens) (P43220 whole entry, looked up): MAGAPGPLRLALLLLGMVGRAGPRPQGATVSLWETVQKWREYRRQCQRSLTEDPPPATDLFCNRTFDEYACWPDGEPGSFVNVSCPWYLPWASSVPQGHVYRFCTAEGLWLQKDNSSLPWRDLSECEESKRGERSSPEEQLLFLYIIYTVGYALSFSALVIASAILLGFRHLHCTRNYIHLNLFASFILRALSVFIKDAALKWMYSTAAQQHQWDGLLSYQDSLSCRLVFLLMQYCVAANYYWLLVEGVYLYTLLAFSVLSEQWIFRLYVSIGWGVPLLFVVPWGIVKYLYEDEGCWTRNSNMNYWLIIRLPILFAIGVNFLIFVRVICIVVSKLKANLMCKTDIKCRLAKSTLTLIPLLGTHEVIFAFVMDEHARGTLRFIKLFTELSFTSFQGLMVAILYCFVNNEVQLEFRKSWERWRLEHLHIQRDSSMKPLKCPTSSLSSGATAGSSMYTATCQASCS
Chain of Voltage-gated inwardly rectifying potassium channel KCNH2 (Homo sapiens) (Q12809 whole entry, looked up): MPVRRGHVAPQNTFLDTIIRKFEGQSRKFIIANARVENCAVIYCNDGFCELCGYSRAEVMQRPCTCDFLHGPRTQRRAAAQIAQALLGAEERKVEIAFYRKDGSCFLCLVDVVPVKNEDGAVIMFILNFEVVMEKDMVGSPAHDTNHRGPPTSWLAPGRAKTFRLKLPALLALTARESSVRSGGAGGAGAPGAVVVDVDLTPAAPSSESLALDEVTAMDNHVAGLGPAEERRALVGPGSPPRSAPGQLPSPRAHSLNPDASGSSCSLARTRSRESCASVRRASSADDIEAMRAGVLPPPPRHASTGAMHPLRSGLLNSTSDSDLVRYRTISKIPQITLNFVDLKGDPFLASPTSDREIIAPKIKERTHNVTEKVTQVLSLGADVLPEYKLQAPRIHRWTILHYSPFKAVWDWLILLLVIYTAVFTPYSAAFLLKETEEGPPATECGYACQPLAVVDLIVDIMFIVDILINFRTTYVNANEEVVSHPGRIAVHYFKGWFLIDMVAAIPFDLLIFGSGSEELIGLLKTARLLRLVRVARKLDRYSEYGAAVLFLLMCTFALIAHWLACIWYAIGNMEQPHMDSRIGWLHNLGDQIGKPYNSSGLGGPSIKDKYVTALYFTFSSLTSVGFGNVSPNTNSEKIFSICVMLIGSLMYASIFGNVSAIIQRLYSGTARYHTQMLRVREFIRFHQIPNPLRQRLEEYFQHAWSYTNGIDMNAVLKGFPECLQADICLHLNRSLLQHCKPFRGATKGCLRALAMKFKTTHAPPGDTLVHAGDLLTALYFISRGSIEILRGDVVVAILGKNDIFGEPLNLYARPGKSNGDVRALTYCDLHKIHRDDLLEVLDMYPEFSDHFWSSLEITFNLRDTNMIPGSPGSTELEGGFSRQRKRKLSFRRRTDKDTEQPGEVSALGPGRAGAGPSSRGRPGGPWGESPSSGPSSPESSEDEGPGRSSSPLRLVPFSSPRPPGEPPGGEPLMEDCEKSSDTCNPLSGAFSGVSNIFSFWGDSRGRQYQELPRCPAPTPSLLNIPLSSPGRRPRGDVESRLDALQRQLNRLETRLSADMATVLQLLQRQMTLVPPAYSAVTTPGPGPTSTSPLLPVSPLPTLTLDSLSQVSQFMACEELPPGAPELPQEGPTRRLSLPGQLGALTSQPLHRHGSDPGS
Chain of Glutaminase kidney isoform, mitochondrial (Homo sapiens) (O94925 whole entry, looked up, canonical isoform): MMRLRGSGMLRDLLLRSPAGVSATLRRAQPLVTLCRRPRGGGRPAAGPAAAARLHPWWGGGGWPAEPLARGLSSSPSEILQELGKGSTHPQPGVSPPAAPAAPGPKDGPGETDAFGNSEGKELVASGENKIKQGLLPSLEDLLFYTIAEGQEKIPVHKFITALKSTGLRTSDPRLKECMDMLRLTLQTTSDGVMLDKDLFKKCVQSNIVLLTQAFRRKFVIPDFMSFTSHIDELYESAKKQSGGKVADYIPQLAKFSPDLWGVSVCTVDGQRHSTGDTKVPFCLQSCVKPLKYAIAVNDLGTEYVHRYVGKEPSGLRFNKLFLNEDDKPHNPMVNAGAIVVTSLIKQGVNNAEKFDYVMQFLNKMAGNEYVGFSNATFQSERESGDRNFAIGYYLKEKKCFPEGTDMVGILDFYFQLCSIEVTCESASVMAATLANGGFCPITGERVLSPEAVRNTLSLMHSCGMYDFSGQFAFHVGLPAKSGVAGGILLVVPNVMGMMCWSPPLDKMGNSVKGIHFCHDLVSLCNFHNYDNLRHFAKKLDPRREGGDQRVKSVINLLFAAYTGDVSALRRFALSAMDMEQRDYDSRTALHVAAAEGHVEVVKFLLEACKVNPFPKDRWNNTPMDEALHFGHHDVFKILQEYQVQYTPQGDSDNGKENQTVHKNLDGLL
Chain of Retinoic acid receptor RXR-alpha (Homo sapiens) (P19793 whole entry, looked up): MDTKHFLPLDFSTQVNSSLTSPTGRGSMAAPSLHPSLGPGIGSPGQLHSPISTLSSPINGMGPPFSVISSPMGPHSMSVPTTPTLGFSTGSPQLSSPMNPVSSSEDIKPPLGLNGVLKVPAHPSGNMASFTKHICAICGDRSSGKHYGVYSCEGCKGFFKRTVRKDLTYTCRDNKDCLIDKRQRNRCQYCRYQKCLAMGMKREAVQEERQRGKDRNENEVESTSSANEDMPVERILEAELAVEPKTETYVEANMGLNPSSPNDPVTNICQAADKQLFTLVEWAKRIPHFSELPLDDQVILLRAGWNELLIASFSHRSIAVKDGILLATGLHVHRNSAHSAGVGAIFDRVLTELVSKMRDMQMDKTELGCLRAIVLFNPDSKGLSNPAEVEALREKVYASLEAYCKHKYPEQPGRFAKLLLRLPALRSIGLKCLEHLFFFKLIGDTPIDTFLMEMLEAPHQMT
Chain of Luciferin 4-monooxygenase (Photinus pyralis) (P08659 whole entry, looked up): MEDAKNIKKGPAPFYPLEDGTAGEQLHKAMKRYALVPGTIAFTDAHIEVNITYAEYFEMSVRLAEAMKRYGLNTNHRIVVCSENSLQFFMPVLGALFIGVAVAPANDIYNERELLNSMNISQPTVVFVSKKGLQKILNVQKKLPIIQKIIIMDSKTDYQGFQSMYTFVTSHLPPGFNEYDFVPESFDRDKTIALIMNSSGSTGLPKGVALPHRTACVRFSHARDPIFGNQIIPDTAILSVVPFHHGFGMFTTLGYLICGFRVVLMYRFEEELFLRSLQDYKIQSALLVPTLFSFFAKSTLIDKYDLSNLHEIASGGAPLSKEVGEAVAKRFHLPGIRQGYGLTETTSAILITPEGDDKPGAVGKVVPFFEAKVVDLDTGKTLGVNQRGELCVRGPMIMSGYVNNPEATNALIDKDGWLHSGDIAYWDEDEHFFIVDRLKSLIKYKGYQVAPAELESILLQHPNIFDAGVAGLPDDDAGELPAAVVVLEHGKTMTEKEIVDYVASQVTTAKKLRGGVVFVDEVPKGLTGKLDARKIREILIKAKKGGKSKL
Chain of Thyroid hormone receptor beta (Homo sapiens) (P10828 whole entry, looked up): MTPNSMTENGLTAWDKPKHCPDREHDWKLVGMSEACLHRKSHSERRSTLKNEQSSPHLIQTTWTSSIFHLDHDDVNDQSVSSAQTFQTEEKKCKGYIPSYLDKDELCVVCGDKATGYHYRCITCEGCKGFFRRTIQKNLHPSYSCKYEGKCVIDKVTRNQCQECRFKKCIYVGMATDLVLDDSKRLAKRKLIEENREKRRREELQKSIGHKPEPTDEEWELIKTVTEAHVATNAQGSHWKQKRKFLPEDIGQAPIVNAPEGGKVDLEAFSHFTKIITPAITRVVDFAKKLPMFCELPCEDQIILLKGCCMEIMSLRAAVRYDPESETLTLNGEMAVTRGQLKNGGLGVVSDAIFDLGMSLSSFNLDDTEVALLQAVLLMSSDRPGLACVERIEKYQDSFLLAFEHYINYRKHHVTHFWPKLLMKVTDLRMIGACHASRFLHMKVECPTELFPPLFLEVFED

Row | SMILES | Potency [1] | Potency [2] | Potency [3] | Potency [4] | Potency [5] | Potency [6] | outcome [7] | outcome [8] | Potency [9] | max response [10] | activity change % (negative = inhibition) [11] | Potency [12] | activation [13] | outcome [14] | Potency [15] | outcome [16] | Potency [17] | viability (% of control) [18] [%] | viability, percent of control [19] [%] | Potency [20]
1 | Cc1nc2ccccn2c(=O)c1CCN1CCC(C(=O)c2ccc(F)cc2)CC1 | 1.12 µM (active) and 4.47 µM (active) | inactive | inactive | inactive | inactive | inactive | inactive | inactive | inactive | – | – | – | – | – | – | – | – | – | – | –
2 | CC(=O)Nc1nnc(S(N)(=O)=O)s1 | inactive | inactive | inactive | – | – | inactive | inactive | – | inactive | -1.61% (inactive) | -8.01% (inactive) | inactive | 1.13% (inactive) | – | – | – | – | – | – | –
3 | O=C(CCNNC(=O)c1ccncc1)NCc1ccccc1 | inactive | inactive | inactive | inactive | inactive | inactive | inactive | inactive | inactive | – | – | – | – | inactive | – | – | – | – | – | –
4 | CC(=O)OCC1=C(C(=O)O)N2C(=O)[C@@H](NC(=O)Cc3cccs3)[C@H]2SC1 | inactive | inactive | inactive | inactive | inactive | inactive | inactive | inactive | inactive | – | – | – | – | – | – | – | – | – | – | –
5 | Cc1cc(C)c(/C=C2\C(=O)Nc3ccccc32)[nH]1 | 25.1 µM (active) and 7.94 µM (active) | inactive | inactive | inactive | inactive | inactive | inactive | – | inactive | – | – | – | – | inactive | – | – | – | – | – | –
6 | CC(C)(Oc1ccc(CCNC(=O)c2ccc(Cl)cc2)cc1)C(=O)O | inactive | inactive | inactive | inactive | – | inactive | inactive | inactive | inactive | -3.89% (inactive) | 12.2% (inactive) | – | -0.302% (inactive) | inactive | – | – | – | – | – | –
7 | O=C(O)CCCCCCCC(=O)O | inactive | inactive | inactive | inactive | inactive | inactive | inactive | inactive | inactive | 0.796% (inactive) | -5.44% (inactive) | inactive | 0.884% (inactive) | inactive | – | – | – | – | – | –
8 | CN=C(NC#N)NCCSCc1nc[nH]c1C | inactive | inactive | inactive | – | – | inactive | inactive | – | inactive | 4.57% (inactive) | 11.1% (inactive) | inactive | – | – | – | – | – | – | – | –
9 | COc1ccc(CN(CCN(C)C)c2ccccn2)cc1 | 12.6 µM (active) and 14.1 µM (active) and 8.91 µM (active) | inactive | inactive | inactive | – | inactive | inactive | inactive | inactive | 2.77% (inactive) | -10.9% (inactive) | – | – | – | – | – | – | – | – | –
10 | C[C@]12CCC(=O)C=C1CC[C@@H]1[C@@H]2C(=O)C[C@@]2(C)[C@H]1CC[C@]2(O)C(=O)CO | inactive | – | – | – | – | inactive | inactive | inactive | inactive | -20.1% (inactive) | 8.91% (inactive) | inactive | -0.64% (inactive) | inactive | – | – | – | – | – | –
11 | CNCCC(Oc1ccccc1OC)c1ccccc1 (stereo not given) | 12.6 µM (active) and 6.31 µM (active) | inactive | inactive | inactive | inactive | inactive | inactive | inactive | inactive | – | – | – | – | inactive | – | – | – | – | – | –
12 | FC(F)(F)c1ccccc1-n1ccnc1 | inactive | inactive | inactive | inactive | inactive | inactive | inactive | inactive | inactive | – | – | – | – | inactive | – | – | – | – | – | –
13 | COc1cc(Cc2cnc(N)nc2N)cc(OC)c1OC | inactive | inactive | inactive | inactive | inactive | inactive | inactive | – | inactive | 0.608% (inactive) | -6.78% (inactive) | inactive | – | – | inactive | – | – | – | – | –
14 | C[n+]1cc2c3c(ccc2c2ccc4cc5c(cc4c21)OCO5)OCO3 | inactive | 7.21 µM (active) | 3.22 µM (active) | 8.09 µM (active) | 15.8 µM (active) | – | inactive | inactive | – | – | – | – | – | inactive | – | – | – | – | – | –
15 | CN/C(=C\[N+](=O)[O-])NCCSCc1ccc(CN(C)C)o1 | inactive | inactive | inactive | inactive | inactive | inactive | inactive | inactive | inactive | – | – | – | – | – | – | – | – | – | – | –
16 | CCCCNC(=O)NS(=O)(=O)c1ccc(C)cc1 | inactive | inactive | inactive | inactive | inactive | inactive | inactive | inactive | inactive | -16.3% (inactive) | -17.2% (inactive) and -10.1% (inactive) | inactive | – | inactive | inactive | – | – | – | – | –
18 | C[C@]12C=CC(=O)C=C1CC[C@H]1[C@@H]3C[C@@H](O)[C@](O)(C(=O)CO)[C@@]3(C)C[C@H](O)[C@@]12F | inactive | – | – | – | – | inactive | inactive | inactive | inactive | -2.06% (inactive) | -4.06% (inactive) | inactive | – | inactive | – | – | – | – | – | –
19 | Nc1ncn([C@@H]2O[C@H](CO)[C@@H](O)[C@H]2O)c(=O)n1 | inactive | inactive | inactive | – | inactive | inactive | inactive | inactive | inactive | 19.1% (inactive) | – | 1.37 µM (active) and 1.88 µM (active) | -3.34% (inactive) and -0.684% (inactive) | – | inactive | inactive | 16.8 µM (active) | 6.56 | 22.1 | 14.8 µM (active)
